Rows were chosen to be rich in hits. Some 1.8% of all compounds tested hit in one or more screens of this group.
VDR inh: Inhibitors of the vitamin D receptor (VDR): qHTS | Vitamin D3 receptor (Homo sapiens), P11473 | VDR-SRC2-3 peptide fluorescence polarization, 2 h | Potency, µM, without a hit: max response, negative = inhibition, hits mostly inhibitors | actives 0.93% (n = 400,000) | AID 504847, 2011
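The screen uses fluorescence polarization to detect compounds that interfere with recruitment of the SRC2-3 coactivator peptide to VDR; plates are read after 2 h at room temperature.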
KAT2A inh: qHTS Assay for Inhibitors of GCN5L2; Histone acetyltransferase KAT2A (Homo sapiens), Q92830; Potency, µM (highest dose often 58.9 µM), for the others: top-dose activity change, negative = inhibition, usual class: inhibitors; GCN5L2 HAT assay, ThioGlo1 CoA-SH fluorescence; actives 0.21% (n = 390,000)
Target sequence (Q92830 whole entry, looked up): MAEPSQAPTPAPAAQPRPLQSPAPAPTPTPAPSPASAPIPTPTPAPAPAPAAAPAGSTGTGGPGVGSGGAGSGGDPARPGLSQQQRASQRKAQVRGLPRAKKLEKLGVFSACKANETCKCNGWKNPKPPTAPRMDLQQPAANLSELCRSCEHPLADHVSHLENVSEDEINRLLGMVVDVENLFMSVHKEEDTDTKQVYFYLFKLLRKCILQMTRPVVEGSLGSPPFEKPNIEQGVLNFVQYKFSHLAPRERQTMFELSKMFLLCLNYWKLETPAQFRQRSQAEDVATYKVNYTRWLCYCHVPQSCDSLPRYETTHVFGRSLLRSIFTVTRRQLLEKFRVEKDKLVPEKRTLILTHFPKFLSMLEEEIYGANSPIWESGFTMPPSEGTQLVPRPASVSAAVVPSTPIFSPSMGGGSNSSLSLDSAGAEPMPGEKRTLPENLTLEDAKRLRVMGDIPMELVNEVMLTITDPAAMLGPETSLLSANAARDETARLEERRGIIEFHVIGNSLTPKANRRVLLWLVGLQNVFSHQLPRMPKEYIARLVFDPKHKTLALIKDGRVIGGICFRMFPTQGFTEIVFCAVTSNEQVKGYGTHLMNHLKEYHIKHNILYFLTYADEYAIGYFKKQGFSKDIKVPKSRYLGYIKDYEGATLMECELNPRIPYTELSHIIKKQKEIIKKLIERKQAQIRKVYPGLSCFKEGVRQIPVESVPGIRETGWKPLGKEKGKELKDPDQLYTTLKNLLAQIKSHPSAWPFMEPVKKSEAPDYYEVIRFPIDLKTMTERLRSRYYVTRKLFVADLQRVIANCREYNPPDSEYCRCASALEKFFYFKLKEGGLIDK
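GCN5L2 (20 nM) in 50mM HEPES pH 7.5, 0.1mM EDTA, 0.01% Tween-20 preincubated 15 min with compounds at room temperature. Reaction started with H3(1-25) 75uM, acetyl-CoA 70uM, ThioGlo1 50uM; CoA-thiol fluorescence (Ex340/Em540) read at 0 and 20 min.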
TrxR1 substrate: qHTS Assay for Substrates of Mammalian Selenoprotein Thioredoxin Reductase 1 (TrxR1): qHTS; actives 0.01% (n = 390,000); Potency, µM (series often up to 114 µM), without a hit: top-dose activity change, negative = substrate turnover; purified TrxR1 substrate turnover, NADPH consumption readout; further: nearly all actives have a fitted effect of over 50% in size
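Rat TrxR1, dispensed at 90 nM, was prereduced with 400 uM NADPH (final) for 5 min at ~22 deg C, then incubated with compound 15 min before 400 uM selenite. A first-read NADPH fluorescence drop versus no-compound background flagged substrates.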
TrxR1 inh: qHTS Assay for Inhibitors of Mammalian Selenoprotein Thioredoxin Reductase 1 (TrxR1): qHTS. Thioredoxin reductase 1, cytoplasmic (Rattus norvegicus), O89049. actives 1% (n = 390,000). Potency, µM (highest dose often 114 µM), without a hit: at the top dose activity change, negative = inhibition, most hits filed as inhibitors. AID 588453, 2011. recombinant rTrxR1, NADPH fluorescence consumption, selenite substrate; further: nearly all actives have a fitted effect of over 65% in size
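Rat TrxR1 (90 nM in the dispensed reagent) was pre-reduced with 400 uM NADPH for 5 min at room temperature, then incubated with compound for 15 min. After 400 uM selenite was added, NADPH fluorescence (Ex 340/Em 450 nm) was followed for 8 min.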
Active calls of the source: *; ? = inconclusive; . = not tested or not shown; [ ] = remark or other dose. The call rests on the fitted dose curve; in most records, active means well fitted curve in the direction sought with a large enough effect; inconclusive means small, poorly fitted or top-dose-only effect, or another doubt; inactive means no such curve, though single readings can be large; an effect the other way counts as inactive or inconclusive. On the % scale 0 is the no-effect control and ±100 the full control effect; potency means the concentration at half of the fitted maximal effect.

SMILES	VDR inh	KAT2A inh	TrxR1 substrate	TrxR1 inh
Cc1nc([N+](=O)[O-])c(Sc2nc3ccc([N+](=O)[O-])cc3[nH]2)n1Cc1ccccc1	-16.4%	2.1%	-12.5%	2.51µM*
COc1cc(OC)c(/C=C/c2cc3c4ccccc4ccc3[n+](C)c2)c(OC)c1	.	.	247.4%	-17.1%
O=C(C[n+]1ccccc1Cl)c1ccc(Br)cc1	.	.	1.3%	-14.9%
CCCCN1C(=O)CC(Sc2ccccc2C(=O)O)C1=O (configuration not stated)	-0.7%	-7.3%	-2.8%	15.8µM*
Oc1cccc(C=Nc2cccc3ccccc23)c1O	28.2µM*	?	68.9%	?
CC(=O)Nc1ccc(-c2cn3ccsc3n2)cc1	4.0%	-3.5%	1.6%	12.5%
Oc1ccc(Cl)cc1C=Nc1ccc2c3c(cccc13)CC2	-18.6%	-7.3%	30.0%[57.1 µM]	16.8%[57.1 µM]
CS(=O)(=O)c1ccc(Cl)c(NC(=O)Cc2ccccc2F)c1	79.4µM*	3.7%	8.7%	23.8%[57.1 µM]
O=S(=O)(Nc1ccc(O)c2ccccc12)c1ccc(F)cc1	?	.	-5.3%	-11.9%
CCc1c(C)sc(NC(=O)c2noc(C)c2[N+](=O)[O-])c1C#N	?	-19.7%	-8.7%	12.6µM*
O=C1NC(c2ccccn2)Nc2sc3c(c21)CCC3 (configuration not stated)	-8.2%	0.5%	-3.1%	?
CCNc1nc(NCC)n2c(SCC(=O)Nc3ccc(NC(C)=O)cc3)nnc2n1	-4.1%	4.2%	9.3%[11.4 µM]	-1.7%[11.4 µM]
COc1ccc(CN2[C@@H](CC(=O)O)c3ccc(/C=C/C(=O)O)cc3S2(=O)=O)cc1	.	.	3.5%	5.0%
CCOc1ccc(C(=O)CCN2CCCCC2)cc1	?	-0.4%	12.5%	0.708µM*
O=C(On1c(-c2ccccc2)nc2ccccc2c1=O)c1ccco1	-24.4%	.	9.3%	5.01µM*
CCC[N+](C)(C)c1ccc(/C=C/c2ccncc2)cc1	.	.	-25.0%	?
CC1(C)CC(=O)C(C=Nc2ccc(Cl)cn2)=C(O)C1	-4.0%	-1.3%	-8.4%	-33.3%
Cc1nnc(NCc2ccc(Cl)cc2)c2c1nnn2Cc1ccc(F)cc1	-4.3%	-0.1%	1.2%	28.9%
Cc1nc(N=Nc2cc(S(=O)(=O)O)ccc2S(=O)(=O)O)c(COP(=O)(O)O)c(C=O)c1O	0.7%	?	.	.
COc1ccc(Cn2c(C)ccc2C)cc1	-3.5%	0.0%	-0.9%	31.6µM*
COc1cccc(NC(=O)CCc2nc3c(C)nn(-c4ccc(C)cc4)c3n(C)c2=O)c1	1.0%	5.6%	1.2%[57.1 µM]	17.4%[57.1 µM]
CCOC(=O)c1c[nH]c(=S)n(-c2ccccc2)c1=O	-9.3%	-1.1%	-3.3%[57.1 µM]	-6.1%[57.1 µM]
O=C(COc1cccnc1[N+](=O)[O-])Nc1c(Cl)cccc1Cl	15.0%	-2.6%	-1.0%[2.29 µM]	2.8%[2.29 µM]
CCS(=O)(=O)c1ncc(Cl)c(C(=O)Nc2ccc(C)cc2)n1	15.8µM*	-6.6%	7.8%	?
COC(=O)C1=C(C)N(Cc2ccc(C)cc2)C(=O)/C1=C\c1ccc(O)c(OC)c1	?	-19.4%	-15.5%	?
SMILES	VDR inh	KAT2A inh	TrxR1 substrate	TrxR1 inh
COc1ccccc1C(C)NCC(=O)c1c(C)[nH]c2ccccc12 (configuration not stated)	.	.	-3.1%	20µM*
Cc1ccc(NC(=O)Cn2c(=O)n(Cc3ccc4c(c3)OCO4)c(=O)c3oc4ccccc4c32)cc1C	5.4%	-0.2%	-6.6%	5.9%
COc1ccccc1/C=c1/[nH]c(=O)/c(=C\c2ccccc2OC)[nH]c1=O	.	.	-1.3%	13.9%
O=C(CCN1CCCC1)c1cccs1	?	2.7%	4.7%[57.1 µM]	0.398µM*
CCOCCCNC(=O)c1c(NC(=O)c2nc(SCC)ncc2Cl)sc2c1CCCC2	.	.	-4.1%	15.0%[0.0914 µM]
COc1cc(Nc2ccccc2Cl)c([N+](=O)[O-])nc1[N+](=O)[O-]	3.1%	-8.0%	-4.0%[57.1 µM]	0.398µM*
CN(C)c1ccc(/C=C/c2ccnc3c(Cl)ccc(Cl)c23)cc1	.	.	-7.7%	-7.9%
Cc1ccccc1S(=O)Cc1ccc(C(=O)NC2CCCCCC2)o1 (configuration not stated)	3.2%	-3.1%	3.8%	16.2%
CCCCNC(=O)[C@@H]1CC=C[C@@H]2CCN(C3CCCCC3)C(=O)[C@@H]21	.	.	-26.0%	0.4%
O=C(O)Cc1sc(Nc2ccccc2)nc1-c1cccs1	79.4µM*	-1.2%	-1.2%	?
CC1=C(CCC(=O)O)c2cc3nc(cc4[nH]c(cc5[nH]c(cc1n2)c(C)c5C(C)O)c(C)c4C(C)O)C(C)=C3CCC(=O)O (configuration not stated)	17.8µM*	1.2%	.	.
CCC(C)S(=O)(=O)c1oc(-c2ccc(F)cc2)nc1S(=O)(=O)c1ccc(F)cc1 (configuration not stated)	?	-6.5%	11.8%	2µM*
O=C(Nc1nnc(CCc2ccccc2)s1)C1CCN(C(=O)c2ccco2)CC1	-12.9%	.	4.2%	4.1%
COc1cc(OC)cc(C(=O)Nc2ccc(NC(=O)c3ccco3)c(C)c2)c1	-3.9%	-4.7%	-3.3%	25.1µM*
Cc1ccc(NC(=O)COc2ccccc2C(=O)Nc2ccccc2)cc1	.	.	-4.4%	3.5%
N#Cc1ncc(Br)cn1	.	.	8.4%	-15.8%
c1ccc(Cc2nn3c(Cn4nnc5ccccc54)nnc3s2)cc1	89.1µM*	-0.9%	7.9%[57.1 µM]	6.4%[57.1 µM]
O=C(NC1CCCCC1)[C@@H]1CC=C[C@@H]2CCN(Cc3ccc(Cl)c(Cl)c3)C(=O)[C@@H]21	.	.	-6.1%	11.5%
CC(=O)c1sc(N/N=C2\CC3CC2C(C)C3(C)C)nc1C (configuration not stated)	22.4%	-7.3%	-6.1%	11.2µM*
Cc1cc2cc(C=C(C#N)C#N)c(Cl)nc2cc1C	50.1µM*	-4.7%	11.7%	?
CC(C)Cn1cnc2c(SCc3ccccc3Cl)nc(N)nc21	1.8%	.	-16.2%	-10.8%
CC(C)Cn1c(SCC(=O)Nc2cccnc2Cl)nnc1-c1ccco1	-3.5%	2.3%	2.8%	50.1µM*
Nc1ncnc2oc(-c3ccoc3)c(-c3ccco3)c12	?	.	24.7%	50.1µM*
CCN(CC)c1ccc(NC(=O)Nc2ccc(C(C)=O)cc2)cc1	-13.1%	-4.9%	-11.2%	7.3%[57.1 µM]
CSc1nc(C)cc(C)c1C#N	-1.4%	-15.5%	-5.1%[57.1 µM]	4.0%[57.1 µM]
CC[C@H](C)[C@H](NC(=O)CNC(=O)COc1cc2c(c3oc(=O)cc(C)c13)CCC(C)(C)O2)C(=O)O	-15.9%	22.4µM*	552.1%	?
Cn1nc(-c2ccccc2F)c2cc(C(=O)NCCc3ccc(Cl)cc3)sc21	-21.3%	-10.0%	-8.4%	-14.6%
CC1=CN2C(=N)/C(=C/c3ccc([N+](=O)[O-])o3)C(=O)N=C2S1	?	24.4%	-16.5%	2.51µM*
C=CCN(c1ccc(C(=O)Nc2ccc(NC(C)=O)cc2)cc1)S(C)(=O)=O	35.5µM*	-6.6%	4.9%	20.6%[57.1 µM]
